Screening data as filed in PubChem.
The list is not random: actives were taken first. Their share in the collection is about 4.1%.
DAX1 inh-1: inhibitors of DAX1 repression of SF-1 activated StAR promoter. 370,000 tested, 1.1% active. AID 652010. HEK293T StAR-luciferase reporter, SF-1/DAX-1 repression relief. inhibition, % at 6.8 µM;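 active = inhibition above the mean over all tested compounds plus 3 SD, cut at about 3.6% in these data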;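 also: 0% = DAX-1 cells with DMSO and 100% = cells lacking DAX-1 with DMSO; higher inhibition means more luminescence from relief of DAX-1 repression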
ssDAF-12 act: activators of S. stercoralis DAF-12 nuclear receptor; HEK293 ssDAF-12/GRIP1 lit1-tk-luc reporter, luminescence; % of 3 µM dafachronic acid response; activation, % at 6.8 µM; 370,000 tested, 1% active; AID 652126;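 active = activation above the mean over all tested compounds plus 3 SD, cut at about 0.9% in these data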;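 also: 0% = DMSO-only wells and 100% = 3 µM delta7-dafachronic acid wells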
hgDAF12 agonist: activates the H. glycines DAF-12 receptor ligand-binding domain | HEK293 GAL4-hgDAF12 UAS-luciferase reporter, agonist luminescence; normalized to butyrate control | activation, % at 6.8 µM | 370,000 tested, 1.8% active | AID 687014;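 active = activation above a cutoff set at the mean of all screened compounds plus 3 SD, cut at about 10% in these data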;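 also: 0% = DMSO wells and 100% = sodium butyrate wells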
hcDAF-12 act: activators of H. contortus DAF-12 nuclear receptor; HEK293 hcDAF-12 lit1-tk-luc reporter, luminescence; 0% DMSO, 100% Δ7-dafachronic acid; 370,000 tested, 1.4% active; activation, % at 6.8 µM;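 active = activation above the mean of all tested compounds plus 3 SD, cut at about 5.5% in these data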;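 also: 100% = response to 3 µM Δ7-dafachronic acid high control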
DAX1 inh-2: inhibits human nuclear receptor DAX1. P51843. HEK293 Gal4-DAX1 luciferase reporter, luminescence. inhibition, % at 6.75 µM. 340,000 tested, 0.99% active;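 active = inhibition above the mean over all tested compounds plus 3 SD, cut at about 4.2% in these data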;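 also: 0% = DAX1-transfected cells with DMSO and 100% = empty-vector control cells with DMSO; inhibition shows as a rise in luminescence from relieved DAX1 repression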
Target sequence (P51843 207-470 limits assumed): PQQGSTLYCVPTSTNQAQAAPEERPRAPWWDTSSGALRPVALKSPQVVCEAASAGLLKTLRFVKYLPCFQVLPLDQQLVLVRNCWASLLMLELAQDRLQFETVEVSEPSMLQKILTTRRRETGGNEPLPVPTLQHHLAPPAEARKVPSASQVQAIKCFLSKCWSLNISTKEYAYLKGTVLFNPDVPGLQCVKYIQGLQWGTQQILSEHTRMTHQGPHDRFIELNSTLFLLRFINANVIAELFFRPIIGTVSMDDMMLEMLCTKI
DAX1 conf: NR0B1 (human) inhibition, confirmation | shares compounds with DAX1 inh-1 | HEK293T StAR-promoter luciferase reporter, SF-1/DAX-1 repression | inhibition, % at 6.8 µM | 2,400 tested, 87% active | AID 652134;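 active = inhibition above the average of every tested compound plus 3 SD, cut at about 3.8% in these data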;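 also: 0% = DAX-1 cells with DMSO and 100% = no DAX-1 control cells with DMSO; active compounds raise luminescence by relieving repression of the StAR reporter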
Target sequence (P51843 whole entry, looked up): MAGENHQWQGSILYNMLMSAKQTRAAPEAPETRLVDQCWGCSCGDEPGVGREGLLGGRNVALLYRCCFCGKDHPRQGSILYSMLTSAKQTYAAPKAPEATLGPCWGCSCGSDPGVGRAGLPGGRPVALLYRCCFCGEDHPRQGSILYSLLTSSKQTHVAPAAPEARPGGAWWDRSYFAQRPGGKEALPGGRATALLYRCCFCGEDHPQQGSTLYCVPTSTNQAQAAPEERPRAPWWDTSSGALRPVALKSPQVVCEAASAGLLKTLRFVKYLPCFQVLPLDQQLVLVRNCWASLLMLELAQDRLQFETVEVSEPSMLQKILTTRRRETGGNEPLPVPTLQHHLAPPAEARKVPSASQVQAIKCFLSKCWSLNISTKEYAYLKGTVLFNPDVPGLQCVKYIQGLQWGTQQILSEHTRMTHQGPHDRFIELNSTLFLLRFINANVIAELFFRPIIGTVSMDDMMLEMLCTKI
SF1 mutant ctr: counter-screen for DAX1 inhibitors: nonselective inhibitors with SF-1 AF2 mutant; shares compounds with DAX1 inh-1; HEK293 StAR-luciferase, luminescence; inhibition, % at 6.8 µM; 2,400 tested, 78% active;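 active = inhibition above the mean of all tested compounds plus 3 SD, cut at about 3% in these data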;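 also: 0% = DAX-1 transfected cells with DMSO and 100% = cells without DAX-1 with DMSO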
Active calls of the source: *; / = no result given.

SMILES | DAX1 inh-1 | ssDAF-12 act | hgDAF12 agonist | hcDAF-12 act | DAX1 inh-2 | DAX1 conf | SF1 mutant ctr
CCOC(=O)c1sc(NC(=O)CSc2nccn2C)nc1C | 5.7* | 0.2 | 4.9 | 4.2 | 0.4 | 6.8* | 4.8*
COC(=O)N/N=C/c1ccc(-c2cccc(Cl)c2)o1 | 0.8 | -1.0 | 0.4 | -0.6 | -0.5 | / | /
COc1ccc(C(=O)Nc2ccnn2C2CCN(C(=O)CCC(F)(F)F)CC2)cc1 | 5.7* | -1.0 | 8.6 | 4.7 | -0.2 | 6.4* | 8.0*
Cc1cc2nc(N3CCN(C(=O)c4ccco4)CC3)sc2cc1C | 3.1 | -0.8 | 2.3 | -1.4 | 0.7 | / | /
COc1cc2nn(-c3ccccc3N)nc2cc1OC | 4.7* | 0.1 | 10.9* | 3.2 | 2.5 | 6.7* | 4.8*
Cn1cccc1[C@]1(O)C(=O)Nc2ccc(F)cc21 | -1.3 | -0.6 | -0.6 | -1.1 | / | / | /
OCCNC(=S)NCCc1ccccc1 | 0.2 | -1.6 | -0.7 | -1.0 | 1.2 | / | /
Cc1ccc(-c2nnc(N)o2)cc1 | 1.6 | -0.9 | 2.1 | 0.6 | -0.4 | / | /
CC1=C(/C=C/C(C)=C/C=C/C(C)=C\C(=O)O)C(C)(C)CCC1 | 5.9* | -1.4 | -4.9 | -2.8 | -1.4 | 17.9* | 7.5*
Cn1c(SCC(=O)CC(=O)Nc2ccccc2)nnc1-c1ccc(O)cc1 | 0.3 | -2.1 | -1.5 | -0.9 | -0.1 | / | /
CCOC(=O)c1cnc2c(-c3ccccc3)c(C)nn2c1N | 0.3 | -1.1 | 3.5 | -0.6 | 1.3 | / | /
O=C(CNC(=O)c1cccs1)c1ccc(F)cc1 | 4.7* | -0.5 | 13.2* | 4.9 | 1.0 | 16.3* | 6.9*
O=[N+]([O-])c1ccc(/C=N/Nc2nc3ccccc3o2)cc1 | 0.4 | -0.9 | 2.7 | 1.3 | -0.3 | / | /
CCOC(=O)c1ccc(Cl)c(NC(=O)c2ccc(-c3ccccc3)cc2)c1 | 0.2 | -1.4 | 1.4 | -0.3 | 2.1 | / | /
CC(C)OC(=O)c1ccc2ccc(-c3ccccc3)nc2c1 | 8.4* | 0.6 | 9.2 | 2.2 | / | 14.6* | 7.3*
Cc1cc(NC(=O)COc2ccc3ccccc3c2Br)no1 | 6.0* | -0.7 | 9.2 | 3.0 | 0.8 | 5.6* | 6.0*
CCC(=O)NC(=S)Nc1ccccc1F | -0.9 | -1.0 | 2.3 | -0.8 | 0.0 | / | /
COc1ccc(-c2coc3cc(OC4OC(CO)C(O)C(O)C4O)cc(O)c3c2=O)cc1 (configuration not stated) | 11.1* | 0.5 | 10.6* | 5.4 | 2.0 | 11.2* | 5.7*
CCOc1cc(/C=N/NC(=O)c2ccccn2)ccc1OC(=O)c1ccc(F)cc1 | 6.1* | -0.3 | 8.9 | 1.4 | 1.2 | 2.0 | 4.7*
C=Cc1ccc(C(=O)Nc2nnc(-c3cccnc3)s2)cc1 | -0.8 | -1.0 | 0.6 | -4.1 | / | / | /
Cc1ccc(C)c(OCc2cc(C(=O)N3CC[C@@H]4CCCC[C@H]4C3)no2)c1 | 5.5* | 0.5 | 8.6 | 6.5* | 0.8 | 1.9 | 3.3*
COc1ccc(COC(=O)c2cc([N+](=O)[O-])ccc2N2CCOCC2)cc1F | 4.5* | -1.2 | -5.3 | -0.7 | -1.7 | 13.4* | -6.5
Cc1ccc(S(=O)(=O)N(C)CC(=O)Nc2nc3ccccc3s2)cc1 | -0.9 | -0.6 | 0.5 | 3.1 | -0.6 | / | /
COc1ccc(OCc2nn3c(-c4ccccc4)nnc3s2)cc1 | -0.4 | -1.9 | 0.1 | -2.4 | / | / | /
CCOc1ccc(/C=N/Nc2ccc(Cl)nn2)c(O)c1 | 0.1 | -0.4 | 4.0 | 1.2 | 0.7 | / | /
SMILES | DAX1 inh-1 | ssDAF-12 act | hgDAF12 agonist | hcDAF-12 act | DAX1 inh-2 | DAX1 conf | SF1 mutant ctr
O=C(C1CC1)n1ccc2ccc(-c3ccc4ccn(Cc5ccccc5)c4c3)cc21 | 0.1 | -0.9 | 1.0 | 2.4 | / | / | /
O=C(O)c1cc(/C=C/c2ccc(N3CCOCC3)cc2)nc2ccccc12 | 5.5* | 0.0 | 6.1 | 5.1 | -2.5 | 7.2* | 2.2
O=C(c1ccc(CS(=O)c2ccccc2Cl)o1)N1CCN(C2CCCCC2)CC1 (configuration not stated) | 6.9* | -0.2 | -0.8 | -0.7 | 1.4 | 5.8* | -4.7
COc1cccc(-c2nnc(-c3ccc4ccccc4c3)o2)c1 | 5.5* | -0.4 | 10.0 | 4.4 | 2.8 | 14.8* | 6.1*
Cc1cccc(N2CCN(C(=O)c3[nH]c(C(F)(F)F)nc3-c3ccccc3)CC2)c1C | 10.4* | -0.5 | -3.6 | -1.2 | / | 9.8* | -6.2
COc1ccc(-n2ncc3c(N4CCC(C)CC4)ncnc32)cc1 | 6.6* | 0.7 | 10.5* | 6.5* | -1.2 | 12.4* | 4.5*
COCCN(Cc1ccc(C)cc1)C(=O)[C@H]1O[C@@H](n2cnc(C(N)=O)n2)[C@H](O)[C@@H]1O | 1.0 | -0.5 | -0.4 | -1.8 | / | / | /
CCCCNC(=O)C[C@H]1C[C@@]2(C(=O)OC)C(=C[C@H](C(C)(C)C)O[C@@H]2C)N(Cc2ccc3c(c2)OCO3)C1=O | -0.9 | -1.0 | -0.3 | 0.1 | / | / | /
O=C(N[C@H](C(=O)N1CCC[C@H]1C(=O)NC1CCCC1)C1CCCCC1)c1ccco1 | 0.5 | -1.1 | 1.9 | -0.8 | / | / | /
CC(C)C1Oc2ccccc2C(=O)N(CC(=O)c2ccc3c(c2)OCCO3)C1=O (configuration not stated) | 7.6* | -0.4 | 3.5 | 3.4 | 3.6 | 13.6* | 8.8*
C/C(=N\NC(=O)c1ccn(C)n1)c1ccc(NC(=O)c2cccc(F)c2)cc1 | 8.4* | 0.2 | 8.8 | 1.6 | 0.5 | -2.4 | -1.5
Cc1ccc(Nc2n[nH]c(=S)s2)cc1F | 5.4* | -0.2 | 6.2 | 0.8 | 1.9 | 4.3* | 2.9*
CC(C)(C)NC(=O)C[C@H]1C[C@H](C(=O)N2CCCCC2)[C@@]2(CCc3ccccc3)c3[nH]c4cc(-c5ccco5)ccc4c3CCN2C1=O | 6.1* | -1.0 | -2.6 | -1.8 | -0.4 | 0.1 | -1.3
O=C(Nc1cccc(-c2ccc(N3CCOCC3)nn2)c1)c1ccccc1Cl | 5.2* | -0.2 | 6.1 | 1.4 | -0.4 | 5.2* | 5.0*
COc1ccc(/C=N/Nc2nncc3ccccc23)cc1 | 6.4* | 1.9* | 16.7* | 10.6* | -1.6 | 13.5* | 2.4
COC(=O)[C@]12C[C@H](CC(=O)N3CCN(C(=O)c4ccco4)CC3)C(=O)N(Cc3ccccc3)C1=C[C@H](COCc1ccccc1)O[C@@H]2C | 0.5 | -2.3 | -3.4 | -1.6 | / | / | /
O=C(COC(=O)/C=C/c1ccc(Cl)cc1)NC1CCCCCC1 | 4.8* | -1.0 | 0.4 | -2.3 | -0.2 | 3.1 | 1.4
